# Reference: PubChem BioAssay (NCI)
# The panel holds about 79,000 compounds, 15% with a hit somewhere; the sample as a whole holds those more often. A number with no mark means an inactive call. Calls of active or inactive are those of the source. Rule as the data show it: active = growth inhibition above about 70%; inactive = the rest.
# Columns and labels:
# [1] = NCI Yeast Anticancer Drug Screen. Data for the rad52 strain (AID 147);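 also: 0% = growth of vehicle-treated control cultures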; conditions: S. cerevisiae rad52 mutant growth inhibition, active compounds read high
# How it was run: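 The repair-mutant yeast strain was incubated with compounds, then growth was read and inhibition derived relative to vehicle.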
# [2] = NCI Yeast Anticancer Drug Screen. Data for the wt1 strain (AID 149);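 also: 0% = growth of vehicle-treated wt1 cultures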; conditions: S. cerevisiae wt1 strain (SPY 50644) growth inhibition, active compounds read high
# How it was run: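 Each compound is tested on wt1 yeast and the loss of growth versus vehicle gives the inhibition value.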
# [3] = NCI Yeast Anticancer Drug Screen. Data for the rad50EPP+ strain (AID 151);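 also: 0% = growth of vehicle-treated control cultures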; conditions: S. cerevisiae rad50 mutant strain, active compounds read high
# How it was run: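 Vehicle-normalised growth inhibition; rad50EPP+ yeast strain, altered in DNA damage repair, compound-treated.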
# [4] = NCI Yeast Anticancer Drug Screen. Data for the mgt1 strain (AID 153); conditions: S. cerevisiae mgt1 mutant growth inhibition, active compounds read high
# How it was run: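 Vehicle-normalized growth inhibition is determined in mgt1 yeast, a strain selected for a defined alteration in DNA repair or cell cycle control.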
# [5] = NCI Yeast Anticancer Drug Screen. Data for the rad50 strain (AID 155);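 also: 0% = growth of vehicle-only cultures of the same strain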; conditions: S. cerevisiae rad50 strain growth inhibition, active compounds read high
# How it was run: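 Vehicle-treated cultures provide the reference for the growth inhibition reported for compound-exposed, repair-deficient yeast.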
# [6] = NCI Yeast Anticancer Drug Screen. Data for the mec2-1 strain (AID 157); conditions: S. cerevisiae mec2-1 strain, active compounds read high
# How it was run: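 Mutant yeast (mec2-1) grown with compound; growth inhibition relative to vehicle control reported.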
# [7] = NCI Yeast Anticancer Drug Screen. Data for the rad14 strain (AID 159);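 also: 0% = growth of vehicle-treated control cultures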; conditions: S. cerevisiae rad14 strain growth inhibition, active compounds read high
# How it was run: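 Inhibition of growth is reported for a repair-deficient yeast mutant following compound treatment, calculated relative to cultures that received vehicle.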
# [8] = NCI Yeast Anticancer Drug Screen. Data for the sgs1 mgt1 strain (AID 161);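 also: 0% = growth of cultures given vehicle only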; conditions: S. cerevisiae sgs1 mgt1 strain, active compounds read high
# How it was run: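 This yeast growth screen uses a strain with defined DNA-repair lesions; compound-treated growth is compared with vehicle-treated growth.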
# [9] = NCI Yeast Anticancer Drug Screen. Data for the CLN2oe strain (AID 163);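 also: 0% = growth of vehicle-only control cultures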; conditions: S. cerevisiae CLN2oe strain, active compounds read high
# How it was run: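 Compounds are applied to yeast harbouring a defined cell-cycle control change; reduced growth compared with vehicle-treated controls gives the value.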
# [10] = NCI Yeast Anticancer Drug Screen. Data for the bub3 strain (AID 167); conditions: S. cerevisiae bub3 mutant strain, active compounds read high
# How it was run: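 Mutant yeast screening strain plus compound; vehicle-treated cultures serve as the 0% inhibition reference.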
# [11] = NCI Yeast Anticancer Drug Screen. Data for the wt2 strain (AID 169); conditions: S. cerevisiae wt2 strain growth inhibition, active compounds read high
# How it was run: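 Against vehicle-treated controls, the growth of yeast exposed to each compound was compared, and the inhibition was recorded.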
# [12] = NCI Yeast Anticancer Drug Screen. Data for the sgs1 strain (AID 173);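 also: 0% = growth of vehicle-only control cultures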; conditions: S. cerevisiae sgs1 mutant, active compounds read high
# How it was run: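 Each compound was added to cultures of the altered yeast strain. Growth was recorded, and inhibition was derived by comparison with vehicle controls.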
# [13] = NCI Yeast Anticancer Drug Screen. Data for the mlh1 rad18 strain (AID 175); conditions: S. cerevisiae mlh1 rad18 strain growth inhibition, active compounds read high
# How it was run: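 Genetically defined yeast (DNA repair-deficient) exposed to compounds; growth inhibition determined relative to vehicle.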
# [14] = NCI Yeast Anticancer Drug Screen. Data for the rad18 strain (AID 177); conditions: S. cerevisiae rad18 mutant growth inhibition, active compounds read high
# How it was run: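 Vehicle-treated cultures served as the baseline for scoring compound-induced growth inhibition in DNA-repair-mutant yeast.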
# [15] = NCI Yeast Anticancer Drug Screen. Data for the cln2 rad14 strain (AID 165);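 also: 0% = growth equal to vehicle treated cultures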; conditions: S. cerevisiae cln2 rad14 strain, active compounds read high
# How it was run: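 Readout is yeast growth inhibition versus vehicle-treated controls, using a strain with cln2 and rad14 alterations exposed to compound.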
# [16] = at 5.0 µM (retest, dose inferred, filed as 0.5)
# [17] = at 50.0 µM (retest, dose inferred, filed as 5.0)
smiles,measurement,setting,value
COc1ccc(C2c3cc4c(cc3OC(C)(O)C2C)OCO4)c(OC)c1 (stereo not drawn),growth inhibition,[1]; at 1.2 µM,-1%
same,growth inhibition,[1]; at 3.7 µM,1%
same,growth inhibition,[1]; at 11.0 µM,3%
same,growth inhibition,[1]; at 33.0 µM,10%
same,growth inhibition,[1]; at 100.0 µM,96% (active)
same,growth inhibition,[2]; at 1.2 µM,-1%
same,growth inhibition,[2]; at 3.7 µM,3%
same,growth inhibition,[2]; at 11.0 µM,-2%
same,growth inhibition,[2]; at 33.0 µM,-2%
same,growth inhibition,[2]; at 100.0 µM,83% (active)
same,growth inhibition,[3]; at 1.2 µM,6%
same,growth inhibition,[3]; at 3.7 µM,7%
same,growth inhibition,[3]; at 11.0 µM,12%
same,growth inhibition,[3]; at 33.0 µM,7%
same,growth inhibition,[3]; at 100.0 µM,4%
same,growth inhibition,[4]; at 1.2 µM,-5%
same,growth inhibition,[4]; at 3.7 µM,-6%
same,growth inhibition,[4]; at 11.0 µM,-4%
same,growth inhibition,[4]; at 33.0 µM,-2%
same,growth inhibition,[4]; at 100.0 µM,89% (active)
same,growth inhibition,[5]; at 1.2 µM,0%
same,growth inhibition,[5]; at 3.7 µM,1%
same,growth inhibition,[5]; [16],2%
same,growth inhibition,[5]; at 11.0 µM,0%
same,growth inhibition,[5]; at 33.0 µM,9%
same,growth inhibition,[5]; [17],66%
same,growth inhibition,[5]; at 50.0 µM,95.5% (active)
same,growth inhibition,[5]; at 100.0 µM,98% (active)
same,growth inhibition,[6]; at 1.2 µM,3%
same,growth inhibition,[6]; at 3.7 µM,8%
same,growth inhibition,[6]; [16],4%
same,growth inhibition,[6]; at 11.0 µM,9%
same,growth inhibition,[6]; at 33.0 µM,15%
same,growth inhibition,[6]; [17],63%
same,growth inhibition,[6]; at 50.0 µM,94% (active)
same,growth inhibition,[6]; at 100.0 µM,94% (active)
same,growth inhibition,[7]; at 1.2 µM,-3%
same,growth inhibition,[7]; at 3.7 µM,-4%
same,growth inhibition,[7]; at 11.0 µM,-4%
same,growth inhibition,[7]; at 33.0 µM,1%
same,growth inhibition,[7]; at 100.0 µM,98% (active)
same,growth inhibition,[8]; [16],4%
same,growth inhibition,[8]; [17],70% (active)
same,growth inhibition,[8]; at 50.0 µM,84.5% (active)
same,growth inhibition,[9]; at 1.2 µM,-6%
same,growth inhibition,[9]; at 3.7 µM,-12%
same,growth inhibition,[9]; at 11.0 µM,-2%
same,growth inhibition,[9]; at 33.0 µM,4%
same,growth inhibition,[9]; at 100.0 µM,82% (active)
same,growth inhibition,[10]; at 1.2 µM,-4%
same,growth inhibition,[10]; at 3.7 µM,-1%
same,growth inhibition,[10]; [16],-4%
same,growth inhibition,[10]; at 11.0 µM,1%
same,growth inhibition,[10]; at 33.0 µM,6%
same,growth inhibition,[10]; [17],67%
same,growth inhibition,[10]; at 50.0 µM,43%
same,growth inhibition,[10]; at 100.0 µM,95% (active)
same,growth inhibition,[11]; at 1.2 µM,-2%
same,growth inhibition,[11]; at 3.7 µM,0%
same,growth inhibition,[11]; at 11.0 µM,-2%
same,growth inhibition,[11]; at 33.0 µM,1%
same,growth inhibition,[11]; at 100.0 µM,97% (active)
same,growth inhibition,[12]; at 1.2 µM,2%
same,growth inhibition,[12]; at 3.7 µM,2%
same,growth inhibition,[12]; at 11.0 µM,4%
same,growth inhibition,[12]; at 33.0 µM,18%
same,growth inhibition,[12]; at 100.0 µM,98% (active)
same,growth inhibition,[13]; [16],-6%
same,growth inhibition,[13]; [17],81% (active)
same,growth inhibition,[13]; at 50.0 µM,93.5% (active)
same,growth inhibition,[14]; at 1.2 µM,1%
same,growth inhibition,[14]; at 3.7 µM,-2%
same,growth inhibition,[14]; at 11.0 µM,1%
same,growth inhibition,[14]; at 33.0 µM,15%
same,growth inhibition,[14]; at 100.0 µM,97% (active)
c1ccc2c(c1)sc1nc3ccncc3nc12,growth inhibition,[1]; at 1.2 µM,5%
same,growth inhibition,[1]; at 3.7 µM,16%
same,growth inhibition,[1]; at 11.0 µM,38%
same,growth inhibition,[1]; at 33.0 µM,61%
same,growth inhibition,[1]; at 100.0 µM,92% (active)
same,growth inhibition,[2]; at 1.2 µM,0%
same,growth inhibition,[2]; at 3.7 µM,13%
same,growth inhibition,[2]; at 11.0 µM,21%
same,growth inhibition,[2]; at 33.0 µM,20%
same,growth inhibition,[2]; at 100.0 µM,29%
same,growth inhibition,[3]; at 1.2 µM,23%
same,growth inhibition,[3]; at 3.7 µM,52%
same,growth inhibition,[3]; at 11.0 µM,55%
same,growth inhibition,[3]; at 33.0 µM,85% (active)
same,growth inhibition,[3]; at 100.0 µM,89% (active)
same,growth inhibition,[4]; at 1.2 µM,2%
same,growth inhibition,[4]; at 3.7 µM,-2%
same,growth inhibition,[4]; at 11.0 µM,-1%
same,growth inhibition,[4]; at 33.0 µM,-1%
same,growth inhibition,[4]; at 100.0 µM,2%
same,growth inhibition,[5]; at 1.2 µM,79% (active)
same,growth inhibition,[5]; at 3.7 µM,35%
same,growth inhibition,[5]; [16],-55%
same,growth inhibition,[5]; at 11.0 µM,61%
same,growth inhibition,[5]; at 33.0 µM,76% (active)
same,growth inhibition,[5]; [17],87% (active)
same,growth inhibition,[5]; at 50.0 µM,90% (active)
same,growth inhibition,[5]; at 100.0 µM,87% (active)
same,growth inhibition,[6]; at 1.2 µM,5%
same,growth inhibition,[6]; at 3.7 µM,1%
same,growth inhibition,[6]; [16],-38%
same,growth inhibition,[6]; at 11.0 µM,0%
same,growth inhibition,[6]; at 33.0 µM,3%
same,growth inhibition,[6]; [17],-8%
same,growth inhibition,[6]; at 50.0 µM,28.1%
same,growth inhibition,[6]; at 100.0 µM,9%
same,growth inhibition,[7]; at 1.2 µM,21%
same,growth inhibition,[7]; at 3.7 µM,10%
same,growth inhibition,[7]; at 11.0 µM,11%
same,growth inhibition,[7]; at 33.0 µM,19%
same,growth inhibition,[7]; at 100.0 µM,29%
same,growth inhibition,[8]; [16],-61%
same,growth inhibition,[8]; [17],-16%
same,growth inhibition,[8]; at 50.0 µM,3.7%
same,growth inhibition,[15]; [16],-50%
same,growth inhibition,[15]; [17],-8%
same,growth inhibition,[15]; at 50.0 µM,9.05%
same,growth inhibition,[10]; at 1.2 µM,10%
same,growth inhibition,[10]; at 3.7 µM,3%
same,growth inhibition,[10]; [16],-51%
same,growth inhibition,[10]; at 11.0 µM,8%
same,growth inhibition,[10]; at 33.0 µM,11%
same,growth inhibition,[10]; [17],1%
same,growth inhibition,[10]; at 50.0 µM,6.1%
same,growth inhibition,[10]; at 100.0 µM,20%
same,growth inhibition,[11]; at 1.2 µM,13%
same,growth inhibition,[11]; at 3.7 µM,12%
same,growth inhibition,[11]; at 11.0 µM,17%
same,growth inhibition,[11]; at 33.0 µM,17%
same,growth inhibition,[11]; at 100.0 µM,29%
same,growth inhibition,[12]; at 1.2 µM,-5%
same,growth inhibition,[12]; at 3.7 µM,-8%
same,growth inhibition,[12]; at 11.0 µM,3%
same,growth inhibition,[12]; at 33.0 µM,9%
same,growth inhibition,[12]; at 100.0 µM,13%
same,growth inhibition,[13]; [16],-110%
same,growth inhibition,[13]; [17],-30%
same,growth inhibition,[13]; at 50.0 µM,32.7%
same,growth inhibition,[14]; at 1.2 µM,0%
same,growth inhibition,[14]; at 3.7 µM,-3%
same,growth inhibition,[14]; at 11.0 µM,1%
same,growth inhibition,[14]; at 33.0 µM,10%
same,growth inhibition,[14]; at 100.0 µM,22%
